In assay [1] the target is Luciferin 4-monooxygenase (Photinus pyralis) (UniProt P08659). Kind of assay: CCTE_Simmons_QuantiLum_inhib_2: CCTE's Firefly Luciferase Inhibition Assay, Simmons Lab (AID 2283767). In a few lines:
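Counter-screen for nonspecific enzyme inhibition: purified firefly luciferase incubated 30 min at 37C with chemicals up to 87.5 uM final, then luminescence measured after luciferin/dATP injection; activity fitted against DMSO baseline.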

Assay [2] is described as follows: CEETOX_H295R_MTT_cell_viability: Viability Assessment in the CeeTox HT-H295R MTT Assay (AID 2283718; active means hit-call score of the fitted dose curve at least 0.9, where 1 is the maximum; inactive means score below 0.9;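 on AC50: curve fitted both ways so AC50 may mark viability loss or gain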). In a few lines:
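MTT reduction (0.5 mg/ml, 4 h at 37 C; absorbance at 570 and 650 nm) gave viability as background-corrected percent change versus controls. H295R cells had 48 h forskolin (10 uM) prestimulation, then 48 h chemical exposure at 0.1% DMSO.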

In assay [3] the test system is chicken Androgen Receptor (AR), gene 422165. Kind of assay: ATG_chAR_XSP1: Attagene TRANS-FACTORIAL Multi-Species (XSP1) HepG2 Assay for chicken Androgen Receptor (AR) (AID 2283768). In a few lines: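 HepG2 cells transiently transfected with multiplexed GAL4-UAS reporter units expressing chimeric chicken AR-Gal4; 3 nM 6-alpha-fluorotestosterone for partial AR stimulation; 24 h after dosing, reporter mRNA by RT-PCR and capillary electrophoresis, gain-of-signal versus DMSO.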

The nature of assay [4]: Tanguay_ZF_120hpf_ActivityScore_legacy: (Legacy) Oregon State University Tanguay Lab 120 Hour Post-fertilization zebrafish Assay Score for Activity (AID 2283742). In a few lines: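 Embryos are staged, enzymatically dechorionated at 4 hpf, placed individually at 6 hpf, then held in test chemical (0.64% DMSO) at 28C until 120 hpf. Mortality and malformations are scored by brightfield, with non-mortality endpoints skipped for dead embryos.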

We go through six compounds from PubChem BioAssay (EPA / NIEHS).

Inconclusive results are not listed. The source made the active and inactive calls. How the source made its calls, unless noted: active means hit-call score of the fitted dose curve at least 0.9, where 1 is the maximum; inconclusive means response in the unintended direction; inactive means score below 0.9.

Chain of Luciferin 4-monooxygenase (Photinus pyralis) (P08659 whole entry, looked up): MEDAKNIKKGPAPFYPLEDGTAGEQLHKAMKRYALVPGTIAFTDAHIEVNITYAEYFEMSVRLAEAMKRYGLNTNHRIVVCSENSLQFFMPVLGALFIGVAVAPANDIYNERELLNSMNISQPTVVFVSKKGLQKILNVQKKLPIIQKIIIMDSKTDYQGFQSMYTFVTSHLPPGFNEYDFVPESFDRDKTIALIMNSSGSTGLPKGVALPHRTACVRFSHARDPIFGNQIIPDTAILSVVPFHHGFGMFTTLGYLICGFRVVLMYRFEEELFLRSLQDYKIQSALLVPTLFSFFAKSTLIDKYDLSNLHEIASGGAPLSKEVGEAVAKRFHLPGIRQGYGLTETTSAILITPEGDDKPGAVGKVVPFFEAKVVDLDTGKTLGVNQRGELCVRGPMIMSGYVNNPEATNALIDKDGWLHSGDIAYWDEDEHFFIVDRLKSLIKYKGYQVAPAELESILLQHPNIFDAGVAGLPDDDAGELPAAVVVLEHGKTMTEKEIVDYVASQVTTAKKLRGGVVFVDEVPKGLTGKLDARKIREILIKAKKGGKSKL

As for `CC(c1ccc(O)cc1)(c1ccc(O)cc1)c1ccc(O)cc1`, the call in assay [1] was inactive. For `C[C@]12CCC(=O)C=C1CC[C@@H]1[C@@H]2CC[C@@]2(C)[C@H]1CC[C@]2(C)O`, in assay [2], the call was inactive. For the same compound, the AC50 (usually the concentration at which the activity in the assay is half-maximal) in assay [3] was 0.000449 µM (active). On to `O=C(NC(=O)c1c(F)cccc1F)Nc1cc(Cl)c(OC(F)(F)C(F)F)c(Cl)c1`, for which the result in assay [2] and in assay [1] was inactive.

For `CCC(C)(CC)c1cc(NC(=O)c2c(OC)cccc2OC)on1`, the AC50 in assay [2] is 43 µM (active). Also, the compound was classed as inactive in assay [4]. Consider `COc1ccc(O)c(C(C)(C)C)c1`, for which, in assay [1], the compound was classed as inactive. For `O=C(NC(=O)c1cc(F)c(F)cc1Cl)Nc1cc(F)ccc1N1CCC(C(=O)O)CC1`, the call in assay [4] was inactive.
